High-throughput results deposited in PubChem BioAssay by National Center for Advancing Translational Sciences (NCATS).
Only some compounds are listed: those with a hit (about 21% of all), similar ones and a draw of the others.
Pf growth 48h – P. falciparum growth inhibition at 48 hours (one generation); 5.9% of 310,000 active; Potency, µM (titrated, usually from 28.7 µM), inactives show at the top dose activity change, negative = inhibition, usual class: inhibitors; P. falciparum luciferase growth in erythrocytes, 48 h; further: potency means the concentration at half of the fitted maximal effect; on the % scale 0 is the no-effect control and ±100 the full control effect
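Luciferase-expressing parasites in RBCs, 2% Hct / 0.1% parasitemia final; RPMI 1640 + 0.5% Albumax; 37 C, 5% CO2, one generation; luminescence read-out, lower signal = inhibition.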
Pf growth 96h – P. falciparum growth inhibition at 96 hours; Potency, µM (series often up to 28.7 µM), without a hit: top-dose activity change, negative = inhibition, hits mostly inhibitors; 6.9% of 320,000 active; P. falciparum luciferase reporter growth, 96 h; AID 504834; further: potency means the concentration at half of the fitted maximal effect; on the % scale 0 is the no-effect control and ±100 the full control effect
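Erythrocytes infected with luciferase-expressing P. falciparum were dispensed at 2% hematocrit and 0.05% parasitemia (final), then incubated with compounds 96 hours at 37 C in 5% CO2. Luminescence after detection reagent addition reported growth.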
HCV inh – blocks hepatitis C virus; Huh7.5.1 HCVcc-Cre infection, luciferase reporter, 44 h; Potency, µM (series often up to 41.8 µM), for inactives: top-dose activity change, negative = inhibition, usual class: inhibitors; 3.4% of 340,000 active; further: potency means the concentration at half of the fitted maximal effect; on the % scale 0 is the no-effect control and ±100 the full control effect
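Infectious HCVcc-Cre (~0.5 moi) was added to cells just after compound, with cells seeded 4 h earlier at 1,000 per well. Luciferase activity after 44 h culture reported infection; substrate was incubated 15 min at room temperature before reading.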
HCMV antiviral – human cytomegalovirus inhibition. HFF cells, HCMV-luciferase reporter, 72 h; active compounds read low. activity change, negative = inhibition, % at 57.5 µM. 4.5% of 410,000 active. AID 1259415; in the data active means activity change below about -60%; inconclusive means no clear call, values can overlap the other calls; inactive means above about -39%; further: on the % scale 0 is the no-effect control and ±100 the full control effect
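After 16 h attachment at 37C, HFF cells received test compound and HCMV-luciferase (1 PFU/cell); reporter luminescence read 72 h later, data normalized against buffer-only and known inhibitor Salinomycin.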
Shiga toxin inh – blocks Shiga toxin action in Vero cells | 9.2% of 290,000 active | inhibition, % at 38.7 µM | Vero cells, Shiga toxin protein synthesis inhibition reporter; in the data active means inhibition mostly above about 28%, no sharp cut-off; inactive means mostly below about 43%; further: 0% is about no effect
CHX counter-1 – affects cycloheximide protein synthesis inhibition readout, counter-screen; cell reporter, cycloheximide protein synthesis inhibition counterscreen; max response, %; 12% of 300,000 active; AID 2314; in the data active means max response mostly above about 13%, no sharp cut-off; inactive means mostly below about 14%; further: read at 38.3 µM for the half of the compounds with a filed dose; 0% is about no effect
CHX counter-2 – protein synthesis counter-screen activity for Shiga toxin hits | AID 2318 | Cycloheximide counterscreen, protein synthesis reporter, Shiga toxin assay | shares compounds with Shiga toxin inh | 3% of 510 active | Potency, µM (highest dose often 38.3 µM), without a hit: at the top dose activity (activation), actives largely listed as activators; calls by dose curve; further: potency means the concentration at half of the fitted maximal effect; 0% is about no effect
Starred values were filed as active, the others as inactive; u = inconclusive; x = no result given; + = active, no number; [ ] = dose if it differs, or a comment. Unless noted, the call rests on the fitted dose curve; in most records, active means well fitted inhibition curve with a large enough effect; inconclusive means small, poorly fitted or top-dose-only effect, or another doubt; inactive means no such curve, though single readings can be large or run the other way.

SMILES | Pf growth 48h | Pf growth 96h | HCV inh | HCMV antiviral | Shiga toxin inh | CHX counter-1 | CHX counter-2
CN1CCN(C(=O)CN(C)S(=O)(=O)c2ccc(F)cc2)CC1 | 7.1% | 9.8% | -2.1% | -5.9 | 37.6* | -2.9 | -0.5%
COc1ccc(CNC(=O)C(OC(=O)c2ccco2)c2ccccc2F)cc1 (stereo not given) | 58.3% | -9.7% | 15.9% | 22.0 | 40.1* | -1.5 | 5.2%
CCOC(=O)c1cc2sccc2n1CCCN1C(=O)c2ccccc2C1=O | 15.3% | -93.8% | -15.9% | u | 109.7* | 3.1 | 0.2%
Cc1ccc2c(COC(=O)c3ccc(C)c(C)c3)cc(=O)oc2c1 | 2.4% | 11.0% | -21.9% | -1.8 | 10.9 | 2.2 | x
Cc1nc(-c2ccccn2)sc1C(=O)O | 76.9% | 79.1% | 10.2% | 34.1 | 18.2 | 3.6 | x
COc1ccccc1Oc1ccc(N/C=C/C(=O)C(C)(C)C)cc1 | 0.4% | 0.1% | -4.2% | -26.0 | 44.9 | 13.7 | x
O=S(=O)(NC1C2CC3CC(C2)CC1C3)c1ccc(F)cc1 (stereo not given) | -12.7% | u | -9.0% | -17.2 | x | x | x
O=C(Cn1cnc2cc([N+](=O)[O-])ccc2c1=O)NCc1ccc(Cl)cc1 | 1.4% | 12.7% | -21.8% | -16.7 | 47.1* | 5.9 | -0.8%
COC(=O)c1ccc(NC(=O)CN(c2ccc3c(c2)OCO3)S(C)(=O)=O)cc1 | 16.3% | 35.5% | 5.6% | 39.1 | 19.4 | 8.3 | x
Cc1cc(C(=O)COC(=O)c2cccn2C)c(C)n1Cc1ccco1 | 171.6% | 90.3% | u | 14.9 | 50.3* | 10.4 | 0.711µM*
COc1ccccc1Nc1cc(C(=O)N2CCc3ccccc3C2)c2ccccc2n1 | u | u | x | x | 30.3* | 10.6 | 0.9%
CC(=O)Nc1cccc(NC(=O)/C=C/c2ccc(S(=O)(=O)N3CCOCC3)cc2)c1 | x | x | -22.2% | 36.1 | x | x | x
CCN(CC)c1ncnc2c1ncn2[C@H]1CN(Cc2ccncc2)C[C@@H](CO)O1 | x | x | x | -7.8 | x | x | x
COc1cc(/C=C(\C#N)c2nc3ccccc3[nH]2)cc(OC)c1O | u | -4.8% | u | -25.9 | 63.7* | 9.1 | u
COc1ccc(-c2cn3c(C)c(C(=O)NC(C)C)sc3n2)cc1 | 9.8% | -0.6% | 4.9% | 10.8 | 52.7* | 7.9 | 2.6%
COc1ccc(NC(=O)c2cc(C)on2)cc1OC | 32.8% | x | u | 52.3 | 27.8* | -0.7 | 8.9%
Cc1ccc(C(C(=O)NCc2ccco2)N(C(=O)Cn2nnc3ccccc32)c2ccccc2)o1 (stereo not given) | u | 14.7% | -4.4% | -31.4 | 64.3* | 3.5 | 4.9%
O=C(NNC(=O)C1CC=CCC1C(=O)O)c1cccs1 (stereo not given) | 58.3% | 66.2% | 6.6% | u | 34.5 | 15.3 | x
Cc1cccc(NC(=S)NC(=O)/C=C/c2ccccc2)n1 | 39.0% | -7.5% | 17.3% | 9.8 | 21.0 | 11.5 | x
O=C(CNC(=O)c1[nH]cnc1C(=O)N[C@@H](Cc1ccccc1)C(=O)OCc1ccccc1)OCc1ccccc1 | 9.7% | 2.5% | -2.8% | 32.7 | -7.8 | 5.2 | x
Cc1cc(C)nc(NS(=O)(=O)c2ccc(NC(=O)c3ccc(S(=O)(=O)N4CC(C)OC(C)C4)cc3)cc2)n1 (stereo not given) | u | u | 8.8% | -5.6 | 7.1 | 5.2 | x
CN(Cc1ccccc1)c1ccc(C(=O)O)cc1[N+](=O)[O-] | 0.2% | u | -2.4% | 20.6 | -5.2 | -2.2 | x
CCSc1nnc(NC(=O)[C@@H](NC(=O)c2ccc(C(C)(C)C)cc2)C(C)C)s1 | u | u | 20.5% | -24.0 | 33.5* | 7.6 | 0.0%
Cc1ccc(NC(=O)CN2C(=O)c3cccnc3Oc3ccc(Cl)cc32)cc1 | x | x | x | 0.0 | x | x | x
COc1ccc(-c2cc(=O)c3c(OC)c(OC)c(OC)c(OC)c3o2)cc1OC | -8.0% | u | u | 26.0 | -9.4 | 5.9 | x
SMILES | Pf growth 48h | Pf growth 96h | HCV inh | HCMV antiviral | Shiga toxin inh | CHX counter-1 | CHX counter-2
Cc1cc(C)cc(NC(=O)CCS(=O)(=O)c2cccc3nsnc23)c1 | x | x | x | 15.4 | x | x | x
Cc1ccc(OCC(=O)Nc2nnn(C)n2)c(C)c1 | 35.6% | x | -6.4% | 13.7 | 83.0* | 4.5 | u
COC(=O)c1ccc(-c2noc(CN(C)Cc3ccncc3C)n2)cc1 | 1.3% | 23.3% | 15.7% | -7.9 | 40.2* | 2.5 | 0.4%
CC(=O)Nc1ccc(N2N=C(C)C(N=Nc3ccccc3)C2=O)cc1 (stereo not given) | 14.9% | 26.0% | -1.7% | -101.4* | 53.0* | -2.2 | u
COc1cc(C2C(S(=O)(=O)c3ccccc3)CON2C)ccc1OCc1ccc(F)cc1 (stereo not given) | -12.1% | -4.1% | 3.2% | u | 42.7* | 11.8 | 4.8%
O=C(NNC(=O)c1nc(Cl)ccc1Cl)c1ccc(F)cc1 | 4.8% | 1.5% | 10.6% | 6.0 | 24.0* | -1.9 | 0.1%
COc1cc(S(=O)(=O)NCc2ccccc2Cl)ccc1-n1cnnn1 | -11.7% | 270.6% | -2.9% | u | -3.0 | -1.7 | x
CC(=O)Nc1cccc2ncccc12 | 17.3% | 4.15µM* | 18.4% | 3.7 | 40.7* | -2.6 | -4.6%
COc1ccc2[nH]c(-c3ccccc3)cc(=O)c2c1 | x | x | x | x | + | 16.7 | u
COc1ccc(/C=N/NC2=NS(=O)(=O)c3ccccc32)cc1 | u | u | 16.6% | -26.1 | 6.1 | -1.5 | x
O=C(NC(=S)Nc1ccc(CN2CCOCC2)cc1)c1ccccc1[N+](=O)[O-] | -11.8% | 13.2% | -3.3% | -26.4 | 2.3 | 13.4 | x
O=c1cc(-c2cccc(F)c2)[nH]c2ccc(Cl)cc12 | x | x | x | x | + | 9.1 | -1.7%
N#C/C=C1/NC(=O)c2ccccc2S1 | 3.3% | 3.7% | 17.5% | 88.0 | 70.8* | 0.7 | 0.7%
COc1cc2c(c(OC)c1OC)-c1c(cc(OC)c(OC)c1OC)CC(C)C(C)C2 (stereo not given) | x | x | x | x | 31.7* | 7.8 | 1.6%
O=C(Nc1ccc(O)c2c(=O)cc(-c3ccccc3Cl)oc12)c1ccc(Br)cc1 | x | x | x | x | -4.9 | -2.0 | x
COc1ccc(C2=CC(c3ccc(C)cc3)n3nnnc3N2)cc1 (stereo not given) | u | u | 1.2% | x | 68.9* | -2.4 | 3.7%
CCCC[C@@H]1C[C@H]1[C@@H](NC(=O)c1ccco1)c1ccc(Cl)cc1 | u | u | -22.2% | -15.9 | 83.9* | 11.8 | 2.0%
CCc1nnc(NC(=O)CSc2ccc(-c3ccc(C)cc3)nn2)s1 | 17.3% | 53.0% | 27.6% | 101.1 | 46.2 | 27.7 | x
CC(OC(=O)Nc1cccc(Cl)c1)C(=O)O (stereo not given) | 2.6% | 37.1% | 15.9% | 42.1 | -5.5 | -6.1 | x
